# Screening results: PubChem BioAssay, National Center for Advancing Translational Sciences (NCATS)
# This is a sample that favours compounds with a hit; in the whole collection about 19% have one here.
# TDP1 cell CPT: growth inhibition of DT40 Tdp1-/-;hTDP1 cells with camptothecin (screen for TDP1 inhibitors). chicken DT40 Tdp1-/-;hTDP1 cells + 20 nM CPT, ATP luminescence, 48 h. Potency, µM (doses to about 46.2 µM), inactives show top-dose activity change, negative = growth inhibition, actives largely listed as inhibitors. hit rate 12% among 420,000; further: potency means the concentration at half of the fitted maximal effect; nearly all actives have a fitted effect of over 55% in size
#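 Chicken DT40 Tdp1-/- cells stably complemented with human TDP1 were seeded at 400 cells/well in medium containing 20 nM camptothecin, exposed to pin-transferred compounds, and grown at 37 °C for at least 48 hr. Viability was read as ATP luminescence.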
# TDP1 cell noCPT: qHTS for Inhibitors of human tyrosyl-DNA phosphodiesterase 1 (TDP1): qHTS in cells in absence of CPT | DT40 Tdp1-/- hTDP1 cells, no CPT, ATP luminescence, 48 h | Potency, µM (series often up to 46.2 µM), without a hit: at the top dose activity change, negative = growth inhibition, actives largely listed as inhibitors | hit rate 15% among 420,000 | AID 686978, 2013; further: potency means the concentration at half of the fitted maximal effect; nearly all actives have a fitted effect of over 55% in size
#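 No-CPT arm: Tdp1-/-;hTDP1 DT40 cells (400/well) plus compounds, incubated ≥48 hr at 37 °C. Readout CellTiter-Glo luminescence.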
# HT1080NT lethal: kills 2HG-producing HT-1080-NT fibrosarcoma cells | HT-1080-NT fibrosarcoma viability, CellTiter-Glo ATP luminescence, 48 h | AID 686970 | Potency, µM (highest dose often 46.1 µM), for the others: at the highest dose activity, negative = less viability, usual class: cytotoxic | hit rate 1.6% among 360,000;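 further: NT is the 2HG producing partner of a matched IDH1 knockdown line; potency means the concentration at half of the fitted maximal effect; 0% = DMSO-treated cells and -100% = media-only wells without cells; nearly all actives have a fitted effect of over 55% in size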
#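 Viability of the 2HG-overproducing fibrosarcoma line after 48 hours of compound exposure at 37 degrees C was determined by luminescence with CellTiter-Glo, and concentration-effect curves were then fitted and categorized.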
# IL1B secr inh: inhibitors of inflammasome signaling (IL-1 beta secretion); activity change, % at 57.5 µM; hit rate 4.7% among 360,000; THP-1 LPS/ATP IL-1B secretion, AlphaLISA, 16 h; hits give low values; in the data active means activity change below about -50%; inconclusive means mostly about -30% to -49%
#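 Secreted IL-1B measured by AlphaLISA bead assay after 16 h compound exposure of THP-1 cells; compounds (final up to 57.5 uM) added 1 h before LPS (250 ng/mL) and ATP (1.25 mM) stimulation; lower signal means less secretion.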
# HT1080 IDH1KD tx: kills HT-1080 cells with IDH1 knockdown; AID 686971; hit rate 2% among 360,000; HT-1080 IDH1 knockdown viability, ATP luminescence, 48 h; Potency, µM (doses to about 46.1 µM), for inactives: top-dose activity, negative = toxicity, actives largely listed as cytotoxic;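 further: potency means the concentration at half of the fitted maximal effect; 0% = DMSO wells and -100% = cell-free medium wells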
#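 Luminescent ATP read-out (CellTiter-Glo, 10 min at room temperature) after 48 h compound exposure at 37 °C gave viability of IDH1-knockdown HT-1080 cells. Activity was normalised to DMSO and cell-free wells, then fitted as concentration-response curves.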
# Numbers without * were called inactive; i = inactive; u = inconclusive; x = not tested or not shown; [ ] = another dose, or the depositor's remark. Unless noted, the call rests on the fitted dose curve; in most records, active means well fitted curve in the direction sought with a large enough effect; inconclusive means small, poorly fitted or top-dose-only effect, or another doubt; inactive means no such curve, though single readings can be large; an effect the other way counts as inactive or inconclusive. Unless noted, on the % scale 0 is the no-effect control and ±100 the full control effect.
SMILES,TDP1 cell CPT,TDP1 cell noCPT,HT1080NT lethal,IL1B secr inh,HT1080 IDH1KD tx
CCCCCCCCCCCCC/C=C/[C@@H](O)[C@H](CO)NC(C)=O,-14.7%[4.12 µM],u,x,x,x
COc1ccc(N(CC(=O)O)S(=O)(=O)c2cccnc2)cc1,-6.0%,-18.5%,3.3%,9.2,5.1%
Cc1cccc(S(=O)(=O)NC(=O)C2(C)CCN2C(=O)Cc2ccc(-c3ccccc3)cc2)c1 (stereo unspecified),3.8%,u,-25.6%,64.7,-19.2%
COc1cccc(C(=O)Nc2ccc(C(=O)O)cc2)c1,-15.4%,u,-7.5%,1.8,-12.5%
Cc1ccc(C(=O)C[n+]2cccc3ccccc32)cc1,u,18.4µM*,-14.6%,-10.8,-7.2%
COc1ccc(OC)c(C=NNC(=O)NN=Cc2cc(OC)ccc2OC)c1,u,25.9µM*,-4.0%,-10.6,1.7%
CCOc1ccc(-n2c(SCc3ccc([N+](=O)[O-])cc3)nnc2-c2ccc(OC)cc2)cc1,18.4µM*,29.1µM*,-9.4%,-25.8,-16.7%
Cc1ccc(CSc2nc3ccccc3c(=O)n2CCCC(=O)NCc2ccco2)cc1,u,11.6µM*,15.5%,16.8,u
CCN(CC(=O)Nc1ccc(OC)cc1)C(=O)c1ccc2[nH]c3c(c2c1)CC(C)CC3 (stereo unspecified),u,u,-18.2%,u,-21.8%
O=C1Nc2ccc(F)cc2C12Nc1ccccc1-c1nnc(SCc3ccccc3F)nc1O2 (stereo unspecified),u,u,-0.2%,22.2,-3.5%
CN(C)CCCn1cc(C2=C(c3c[nH]c4ccccc34)C(=O)NC2=O)c2ccccc21,-121.7%,23.7µM*,x,x,x
CN(C(=O)Cn1nc(Cc2cccnc2)c2ccccc2c1=O)c1cccc(C(F)(F)F)c1,-17.8%,-21.2%,x,x,x
O=C(Nc1ccc2c(c1)OCO2)C1CCCN1C(=O)Nc1ccccc1 (stereo unspecified),0.7%,-5.5%,4.7%,5.7,0.0%
COc1ncc2ncc(=O)n(C3CC3)c2n1,-18.3%,u,x,x,x
COc1ccc(CNC(=O)CCC(=O)Nc2ccc(Cl)cc2)cc1,0.2%,8.1%,-25.3%,4.3,-19.5%
C#CC(=O)N(c1cc(OC)ccc1OC)C(C(=O)NC1CCCC1)c1cccs1 (stereo unspecified),2.31µM*,2.06µM*,0.0731µM*,-120.2*,0.731µM*
Cc1ccc(SC[C@H](c2ccccc2)N2CCN(CCc3ccccc3)CCC2=O)cc1,u,20.6µM*,0.0%,18.1,-3.9%
Cc1ccc(CNC(=O)COC(=O)c2cc3c(s2)CCC(C)C3)cc1 (stereo unspecified),20.6µM*,u,u,5.9,u
COc1ccc(CCN2C(=S)N(C)C(=O)C2CC(=O)Nc2ccc(OC)cc2)cc1 (stereo unspecified),11.6µM*,u,-17.1%,-4.3,u
COc1ccccc1CNC(=O)C/C(C)=N/NC(=O)COc1ccc(C)cc1Br,11.6µM*,11.6µM*,u,24.6,-13.9%
CCC(C)Sc1ccc([C@@H]2[C@@H]3C(=O)N(C)C(=O)[C@@H]3[C@]3(C(=O)OC)CCCCN23)cc1 (stereo partly specified),18.4µM*,u,2.4%,-24.5,3.7%
COc1ccc(NC(=O)CN(C)C(=O)Cn2cnc3c2c(=O)n(C)c(=O)n3C)cc1,10.6%,-15.4%,5.5%,21.2,9.0%
O=C(COc1ccc(F)cc1)Nc1ccc2c(c1)OCCO2,u,-4.8%,2.3%,-10.7,1.6%
CC1(C)CC(=O)C(C(C2=C(O)CC(C)(C)CC2=O)c2ccc(Br)s2)C(=O)C1 (stereo unspecified),13µM*,7.31µM*,-27.0%,-95.9*,u
CCC(N=c1cc(-c2ccc(OC)c(OC)c2)oc2ccc(C)cc12)C(=O)O (stereo unspecified),4.8%,1.2%,7.4%,-7.9,6.6%
SMILES,TDP1 cell CPT,TDP1 cell noCPT,HT1080NT lethal,IL1B secr inh,HT1080 IDH1KD tx
COC(=O)c1nccc2c1[nH]c1ccccc12,u,23.1µM*,7.7%,-17.8,0.2%
CCC(CO)N=CC1=C(O)CC(c2ccccc2)CC1=O (stereo unspecified),21.5%,-2.0%,4.7%,-2.6,15.6%
O=C(NCC1CCCO1)c1ccc(C(=O)NCC2CCCO2)cc1 (stereo unspecified),3.8%,-11.5%,15.7%,15.4,11.2%
O=C(N=Nc1c(O)[nH]c2ccccc12)Nc1ccccc1,18.4µM*,u,19.3%,-25.5,27.1%
COc1ccc(OC)c(NS(=O)(=O)c2cccc3cccnc23)c1,-5.0%,-29.2%,-6.7%,17.6,-11.6%
CCNC(=O)c1ccc2nc(-c3ccccc3)c(-c3ccccc3)nc2c1,11.2µM*,11.2µM*,x,x,x
O=C(CSc1nc2ccccc2c(=O)n1CCCN1CCOCC1)NC12CC3CC(CC(C3)C1)C2,u,u,-8.9%,-21.4,1.2%
Cc1noc(C)c1S(=O)(=O)NC(=O)C1(C)CCN1C(=O)Cc1ccc(Cl)cc1Cl (stereo unspecified),10.3%,0.9%,10.6%,15.9,17.2%
COc1ccc(-c2noc(Cn3c(=O)c4ccccc4n(CC(=O)Nc4cccc(OC)c4)c3=O)n2)cc1,u,20.6µM*,x,x,x
COc1cccc(-c2ccnc(-n3ncc(C(=O)N(C)CCc4ccccn4)c3C)n2)c1,17.0%,-22.6%,x,x,x
O=C(NC1=NCCS1)c1cc(-c2cccnc2)nc2ccccc12,16.4µM*,20.6µM*,-7.9%,1.3,-20.3%
O=C(CCCn1c(=O)c2ccccc2n(Cc2ccc(F)cc2Cl)c1=O)NCCc1ccc(Cl)cc1,u,18.4µM*,x,x,x
O=C(NCc1ccc(Cl)cc1)c1ccc2nc[nH]c2c1,-28.3%,0.0%,-0.3%,-21.3,0.4%
CCOCCn1c(=NC(=O)c2ccc3c(c2)OCCO3)sc2cc(OCC)ccc21,u,14.6µM*,x,x,x
O=C(CC1C(=O)NCCN1Cc1ccc(-c2ccccc2)cc1)NCC1CC1 (stereo unspecified),-4.1%,u,-3.9%,-54.4*,-8.1%
N#CCCN(C(=O)COC(=O)c1ccc(Cl)nc1)c1ccc2c(c1)OCCO2,-2.8%,-21.9%,-5.1%,12.7,5.6%
O=C(Oc1nsnc1N1CCOCC1)N(c1ccccc1)c1ccccc1,5.6%,-16.2%,6.3%,-16.1,-3.4%
Cc1cc2ccccn2c1C(=O)c1cccc([N+](=O)[O-])c1,u,u,-15.9%,0.0,u
Cc1ccc(N=C2C(=O)Nc3c(C)cccc32)cc1,-5.4%,-21.6%,3.4%,24.3,4.9%
Cc1[nH]n(-c2ccccc2)c(=O)c1C(c1ccccc1[N+](=O)[O-])C(C#N)C#N (stereo unspecified),u,u,2.1%,-9.2,-13.2%
Oc1c(Cl)cc(Cl)cc1C=Nc1cc(C(F)(F)F)ccc1N1CCc2ccccc2C1,u,u,-20.7%,-8.2,-29.2%
COc1ccc(/C(C)=N/Nc2ncc(Cl)cc2Cl)c(O)c1,u,0.0082µM*,4.61µM*,-17.7,u
O=C(NCC(c1cccnc1)N1CCN(c2ccccc2F)CC1)c1cccc(Cl)c1 (stereo unspecified),20.6µM*,16.4µM*,-4.0%,u,-18.2%
O=C(/C=C/c1ccncc1)c1ccc2c(c1)OCCO2,u,14.6µM*,u,-97.6*,18.4µM*
Cc1cc(Br)ccc1NC(=O)CN(C)C(=O)c1cc([N+](=O)[O-])ccc1N1CCOCC1,-23.9%,u,-5.5%,-59.4*,-2.8%
O=S1(=O)N=C(c2ccccc2)C=C(c2ccccc2)N1,7.9%,15.4%,3.4%,16.7,8.7%
